Laboratory results as given in PubChem BioAssay (NCATS).
Results filed as inconclusive are left out. Entries that show only a call come without a potency. A number with no mark means an inactive call. Active and inactive are the calls of the source. Calls come from the whole dose curve; as a rule, active = well fitted curve in the direction sought with a large enough effect; inconclusive = small, poorly fitted or top-dose-only effect, or another doubt; inactive = no such curve, though single readings can be large; an effect the other way counts as inactive or inconclusive.

Key:
[1] = biological target: Cellular tumor antigen p53 (Homo sapiens) (UniProt P04637); test: Primary qHTS for small molecule compounds that upregulate eGFP-tagged delta133p53alpha (in N-terminal) cells. (AID 2060322); conditions: NCI-H358 eGFP-delta133p53alpha fluorescence, 24 h; activation: active compounds read high; note: nearly all actives have a fitted effect of over 75% in size; note: potency is the fitted concentration of half-maximal effect
Sequence of Cellular tumor antigen p53 (Homo sapiens) (P04637 whole entry, looked up): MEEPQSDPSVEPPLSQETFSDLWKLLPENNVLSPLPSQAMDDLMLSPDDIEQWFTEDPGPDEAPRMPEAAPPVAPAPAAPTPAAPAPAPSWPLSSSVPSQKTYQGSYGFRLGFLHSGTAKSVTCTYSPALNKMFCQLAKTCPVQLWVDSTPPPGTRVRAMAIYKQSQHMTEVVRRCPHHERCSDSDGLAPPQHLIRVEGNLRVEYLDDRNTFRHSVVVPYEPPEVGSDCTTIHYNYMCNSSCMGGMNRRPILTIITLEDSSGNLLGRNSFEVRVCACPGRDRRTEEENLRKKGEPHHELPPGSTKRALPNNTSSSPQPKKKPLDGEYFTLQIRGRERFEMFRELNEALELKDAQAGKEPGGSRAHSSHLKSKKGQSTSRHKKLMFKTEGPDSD
In short: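 NCI-H358 cells pre-induced 24 h with 10 ng/ml doxycycline to express N-terminal eGFP-delta133p53alpha, then dosed 24 h at 37C without doxycycline; fixed, Hoechst-stained, GFP intensity by laser scanning cytometry, normalized to DMSO (0%) and 57.5 uM 5-azacytidine (100%).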

[2] = biological target: Aldehyde dehydrogenase, mitochondrial (Homo sapiens) (UniProt P05091); test: qHTS for Inhibitors of the Aldehyde Dehydrogenase Family (ALDH2) Primary screen (AID 2061308); conditions: ALDH2 enzyme inhibition qHTS, 1536-well; series mostly up to 56 µM; note: nearly all actives have a fitted effect of over 55% in size
[3] = biological target: Retinaldehyde dehydrogenase 3 (Homo sapiens) (UniProt P47895); test: qHTS for Inhibitors of the Aldehyde Dehydrogenase Family (ALDH1A3) Primary screen (AID 2061315); conditions: ALDH inhibition qHTS; series mostly up to 56 µM

Row | Structure (SMILES) | activation [1] [%] | Potency [2] | Potency [3] | Potency [1] | activity change, negative = inhibition [2] | activity change, negative = inhibition [3]
1 | CCOc1ccc(-c2nn3ncccc3c2-c2ccc(S(C)(=O)=O)cc2)cc1 | -4.46 | inactive | inactive |  |  | 
2 | COc1c2c(c(C)c3c1C(=O)OC3)O[C@@]1(C)C[C@@H](O)[C@]34O[C@](OC)(CC[C@]3(C)[C@H]1C2)OC4(C)C | -1.53 | inactive | inactive |  |  | 
3 | C=C(CO)C(=O)O[C@H]1C[C@@]23O[C@@H]2CC/C(=C/[C@H]2OC(=O)C(=C)[C@H]12)CO[C@H]3O | 26.8 | inactive | inactive |  |  | 
4 | COC12CC3C(C(C)C1=CC(=O)O2)C(O)C(OC(C)=O)C1C(C)(C)C(OC(C)=O)CCC31C (stereo not drawn) | -3.05 | inactive | inactive |  |  | 
5 | CC1(C)CC[C@]2(C(=O)O)CC[C@]3(C)C(=CCC4[C@@]5(C)C[C@@H](O)[C@H](O)[C@@](C)(CO)C5[C@H](O)C[C@]43C)[C@@H]2C1 (stereo partly drawn) | -19.8 | inactive | inactive |  |  | 
6 | COC(=O)c1ccccc1O[C@@H]1O[C@H](CO[C@@H]2OC[C@@H](O)[C@H](O)[C@H]2O)[C@@H](O)[C@H](O)[C@H]1O | -12.2 | inactive | inactive |  |  | 
7 | C=C1CCC2C(C)(C)CC(O)CC2(C)C1CCC(C)CCOC(=O)CCC(=O)O (stereo not drawn) | 17.6 | inactive | inactive |  |  | 
8 | COc1ccccc1-c1c[nH]c2ncc(-c3cncc(C(=O)N(C)C)c3)cc12 |  | inactive | inactive | 21.3 µM (active) |  | 
9 | CC(=O)O[C@@H]1[C@H](O[C@@H]2OC[C@](O)(CO)[C@H]2O)[C@@H](O[C@@H]2O[C@@H](C)[C@H](O)[C@@H](O[C@@H]3O[C@H](CO)[C@@H](O)[C@H](O)[C@H]3O)[C@H]2O)[C@H](OC(=O)[C@]23CCC(C)(C)C[C@H]2C2=CCC4[C@@]5(C)C[C@H](O)[C@H](O[C@@H]6O[C@H](C(=O)O)[C@@H](O)[C@H](O)[C@H]6O)[C@@](C)(C(=O)O)C5CC[C@@]4(C)[C@]2(C)CC3)O[C@@H]1C (stereo partly drawn) | -16.8 |  |  |  | 3.67% [at 11.2 µM] | -13.4% [at 11.2 µM]
10 | COc1cc(-c2ccc(O)cc2)c(OC)c(O)c1C1=CC(=O)OC1CC(=O)O (stereo not drawn) | 13.7 | inactive | inactive |  |  | 
11 | C=CC1C(OC2OC(CO)C(O)C(O)C2O)OC=C(C(=O)OC)C1CC(=O)OCC1C(C)C(O)CC1C(CO)COC(=O)CC1C(C(=O)O)=COC(OC2OC(CO)C(O)C(O)C2O)/C1=C\C (stereo not drawn) | -16 | inactive | inactive |  |  | 
12 | CC(=O)O[C@H]1CC[C@]2(C)[C@H]3CC[C@]4(C)Oc5oc(C)cc(=O)c5C[C@H]4[C@]3(C)CC[C@H]2C1(C)C | 0 | inactive | inactive |  |  | 
13 | CCNC(=O)NCCCOc1cccc(CN2CCCCC2)c1 | 15 | inactive | inactive |  |  | 
14 | C[C@@H]1O[C@@H](O[C@H]2[C@H](O)[C@@H](O[C@@H]3O[C@H](CO)[C@@H](O)[C@H](O[C@@H]4O[C@H](CO)[C@@H](O)[C@H](O)[C@H]4O)[C@H]3O)[C@H](O[C@H]3CC[C@@]4(C)C(=CC[C@@H]5C4CC[C@@]4(C)C5C[C@@H]5OC6(CC[C@@](C)(CO[C@@H]7O[C@H](CO)[C@@H](O)[C@H](O)[C@H]7O)O6)[C@@H](C)[C@@H]54)C3)O[C@@H]2CO)[C@H](O)[C@H](O)[C@H]1OC1OC(CO)C(O)C(O)C1O (stereo partly drawn) | 13 |  |  |  | -9.01% [at 11.2 µM] | -22.4% [at 11.2 µM]
15 | COc1ccccc1-c1cc(Nc2cccc(CS(N)(=O)=O)c2)ncn1 |  | inactive | inactive | 8.49 µM (active) |  | 
16 | C=C(C(=O)O)C1CC(OC(=O)CC(C)CC)C2(C)CCCC(=C)C2C1 (stereo not drawn) | -13 | inactive | inactive |  |  | 
17 | Cc1cn2cc(C(=O)N(C)CCO)cc(NC3CCOc4cccc(C)c43)c2n1 (stereo not drawn) | -10.3 | inactive | inactive |  |  | 
18 | Cc1occc(=O)c1O[C@@H]1O[C@H](CO)[C@@H](O)[C@H](O)[C@H]1O | 11.6 | inactive | inactive |  |  | 
19 | CC(C)n1cnc2c(-c3cnc(N)nc3)nc(N3CCOCC3)nc21 | 15.7 | inactive | inactive |  |  | 
20 | CC(CC12CCCN1C(=O)C1CCCN1C2=O)OC(N)=O (stereo not drawn) | -18.3 | inactive | inactive |  |  | 
21 | C=CC(C)(C)c1[nH]c2cc3c(cc2c1CC1NC(=O)C2CCCN2C1=O)C=CC(C)(C)O3 (stereo not drawn) | -13 | inactive | inactive |  |  | 
